Structures are written as SMILES. Among all 39,000 compounds or so, about 3,300 (8.5%) were called active. The list comes from a sample in which actives are over-represented; it also holds similar structures and randomly drawn compounds.

This assay has as its system HepG2. The experiment in a line: cytotoxicity call (relative viability < 0.9). The following applies: 10 µM.
`CCC(=O)Nc1ccc2c(c1)C(=O)N(C)C[C@@H](OC)[C@@H](C)CN(C(=O)CN1CCOCC1)[C@@H](C)CO2`: the cytotoxicity call was “inactive”.

Regarding `C[C@H]1CN([C@@H](C)CO)C(=O)c2cccc(NC(=O)C3CC3)c2O[C@@H]1CN(C)S(=O)(=O)c1ccccc1`, the cytotoxicity call was “inactive”.

`C[C@H]1CN([C@@H](C)CO)C(=O)c2cc(C#Cc3cccnc3)cnc2O[C@@H]1CN(C)S(=O)(=O)c1ccccc1F`: the cytotoxicity call was “inactive”.

As to `O=C1CN(S(=O)(=O)Cc2ccccc2)C[C@H]2[C@H](c3ccc(C#Cc4cccc(F)c4)cc3)[C@H](CO)N12`, the cytotoxicity call is “active”.

In the case of `O=C(C[C@@H]1CC[C@H]2[C@@H](COC[C@H](O)CN2C(=O)c2ccc3c(c2)OCO3)O1)NCCN1CCCCC1`, the cytotoxicity call is “inactive”.

In the case of `C[C@@H]1CN([C@H](C)CO)C(=O)c2cc(NC(=O)Nc3ccc(C(F)(F)F)cc3)ccc2O[C@@H](C)CCCCO[C@H]1CN(C)C`, the cytotoxicity call was “inactive”.

Regarding `O=C1NC2=C(C(=O)OC2)[C@H](c2ccccc2)N1`, the cytotoxicity call was “active”.

Turning to `C[C@@H]1CCCCO[C@@H](CN(C)Cc2ccc(Cl)c(Cl)c2)[C@@H](C)CN([C@H](C)CO)C(=O)c2cc(NC(=O)Nc3ccccc3)ccc2O1`, the cytotoxicity call was “inactive”.

For `Cc1ccc(S(=O)(=O)Nc2ccc3c(c2)CC(=O)N([C@H](C)CO)C[C@H](C)[C@@H](CN(C)C(=O)NC(C)C)O3)cc1`, the cytotoxicity call was “inactive”.

Consider `C[C@@H]1CCCCO[C@@H](CN(C)C(=O)Nc2cccc3ccccc23)[C@@H](C)CN([C@H](C)CO)C(=O)c2cc(NC(=O)C3CCCCC3)ccc2O1`, for which the cytotoxicity call was “inactive”.

In the case of `O=C(C[C@H]1C[C@@H]2c3cc(NC(=O)Nc4ccc(C(F)(F)F)cc4)ccc3O[C@@H]2[C@H](CO)O1)NCc1ccc(Cl)cc1`, the cytotoxicity call was “inactive”.

On to `C[C@@H]1CCCCO[C@@H](CN(C)C(=O)Cc2ccccc2)[C@@H](C)CN([C@H](C)CO)C(=O)c2cc(NC(=O)NC3CCCCC3)ccc2O1`, for which the cytotoxicity call is “inactive”.

`Cc1ccc(S[C@]2(C(=O)NCCCN(C)C)CC(=O)N(Cc3ccccc3Cl)[C@@H]2c2ccc(CO)cc2I)cc1`: the cytotoxicity call is “inactive”.

Take `COc1nonc1NC(C)=O`: the cytotoxicity call is “inactive”.

On to `C[C@H](CO)N1C[C@H](C)[C@@H](CN(C)S(=O)(=O)c2ccccc2F)Oc2ncc(Br)cc2C1=O`, for which the cytotoxicity call is “inactive”.

As for `COc1ccc(NC(=O)Nc2ccc3c(c2)C(=O)N([C@@H](C)CO)C[C@@H](C)[C@@H](CN(C)S(=O)(=O)c2ccc(OC)cc2)OCCCC[C@@H](C)O3)cc1`, the cytotoxicity call was “inactive”.

Consider `Cc1noc(C)c1NC(=O)Nc1ccc2c(c1)CC(=O)N([C@@H](C)CO)C[C@H](C)[C@H](CN(C)Cc1ccc(C(F)(F)F)cc1)O2`, for which the cytotoxicity call was “inactive”.

Turning to `COc1ccc(NC(=O)Nc2ccc3c(c2)CC(=O)N([C@H](C)CO)C[C@@H](C)[C@H](CN(C)Cc2ccc(Cl)c(Cl)c2)O3)cc1`, the cytotoxicity call is “active”.

Take `C[C@@H]1CCCCO[C@@H](CN(C)C(=O)C2CCCCC2)[C@H](C)CN([C@@H](C)CO)C(=O)c2cc(NS(=O)(=O)c3ccc(Cl)cc3)ccc2O1`: the cytotoxicity call was “inactive”.

Turning to `O=C(C[C@H]1CC[C@@H](NC(=O)c2cnccn2)[C@@H](CO)O1)NCc1ccccc1F`, the cytotoxicity call was “inactive”.

For `C[C@H](CO)N1C[C@H](C)[C@@H](CN(C)C(=O)Nc2ccc(C(F)(F)F)cc2)Oc2ccc(NC(=O)Nc3ccc(C(F)(F)F)cc3)cc2C1=O`, the cytotoxicity call was “active”.

Take `Cc1noc(C)c1C(=O)OCC(=O)NC1CC1`: the cytotoxicity call is “inactive”.

As for `CC(=O)N1CCO[C@H]2CCN(C(=O)c3ccn(C)n3)C[C@H]21`, the cytotoxicity call was “inactive”.

Consider `Cc1noc(C)c1NC(=O)N(C)C[C@H]1Oc2ccc(NC(=O)Nc3ccc(C(F)(F)F)cc3)cc2C(=O)N([C@@H](C)CO)C[C@H]1C`, for which the cytotoxicity call was “inactive”.

`Cc1ccc(S(=O)(=O)N(C)C[C@H]2Oc3ccc(NC(=O)CCCN(C)C)cc3C(=O)N([C@H](C)CO)C[C@H]2C)cc1`: the cytotoxicity call was “inactive”.

Regarding `C[C@H](CO)N1C[C@H](C)[C@@H](CN(C)Cc2ccc(Cl)c(Cl)c2)Oc2ccc(NS(=O)(=O)c3ccccc3)cc2C1=O`, the cytotoxicity call is “inactive”.

In the case of `C[C@@H]1CN([C@H](C)CO)S(=O)(=O)c2ccc(C#Cc3cccc(F)c3)cc2O[C@@H]1CN(C)CC1CC1`, the cytotoxicity call was “inactive”.

Consider `C=CCC[C@H](Cc1ccc(F)cc1)C(=O)O[C@H](CNC(=O)[C@@H](CC=C)CC(=O)N(CCO)Cc1ccccc1)c1ccccc1`, for which the cytotoxicity call is “inactive”.

On to `C[C@H](CO)N1C[C@H](C)[C@H](CN(C)Cc2ccc(-c3ccccc3)cc2)Oc2ccc(NC(=O)CCCCCC(=O)Nc3ccccc3N)cc2C1=O`, for which the cytotoxicity call is “active”.

Regarding `C[C@H]1CCCCO[C@@H](CN(C)C(=O)Nc2ccc(C(F)(F)F)cc2)[C@@H](C)CN([C@@H](C)CO)C(=O)c2cc(NS(=O)(=O)c3ccccc3)ccc2O1`, the cytotoxicity call was “active”.

For the compound `C[C@@H]1CN([C@H](C)CO)C(=O)Cc2cc(NC(=O)Cc3ccccc3)ccc2O[C@@H]1CN(C)Cc1ccc(-c2ccccc2)cc1`, the cytotoxicity call was “active”.

For `C#CC1(O)CCC2C3CCC4=CC(=O)CCC4C3CCC21CC` (configuration not stated), the cytotoxicity call is “inactive”.

On to `COc1ccc(NC(=O)Nc2ccc3c(c2)C(=O)N([C@@H](C)CO)C[C@H](C)[C@H](CN(C)S(=O)(=O)c2cccs2)OCCCC[C@H](C)O3)cc1`, for which the cytotoxicity call was “inactive”.

On to `Cc1ccc(S(=O)(=O)Nc2ccc3c(c2)C(=O)N([C@H](C)CO)C[C@@H](C)[C@@H](CN(C)CC2CCCCC2)OCCCC[C@H](C)O3)cc1`, for which the cytotoxicity call was “active”.

Consider `Cc1ccc(S(=O)(=O)Nc2ccc3c(c2)C(=O)N([C@H](C)CO)C[C@@H](C)[C@@H](CN(C)CC2CCCCC2)OCCCC[C@@H](C)O3)cc1`, for which the cytotoxicity call is “active”.

Regarding `Cc1noc(C)c1S(=O)(=O)Nc1ccc2c(c1)C(=O)N([C@H](C)CO)C[C@H](C)[C@H](CN(C)Cc1ccc(C(F)(F)F)cc1)OCCCC[C@H](C)O2`, the cytotoxicity call is “inactive”.

On to `O=C(C[C@@H]1C[C@H]2c3cc(NS(=O)(=O)c4ccc(F)cc4)ccc3O[C@H]2[C@@H](CO)O1)NCc1ccc(Oc2ccccc2)cc1`, for which the cytotoxicity call was “active”.

Consider `CN1C(=O)/C(=C(/C#N)C(N)=O)c2ccccc21`, for which the cytotoxicity call was “inactive”.

In the case of `C[C@@H]1CN([C@@H](C)CO)C(=O)c2cccc(NC(=O)Nc3ccc(F)cc3)c2O[C@H]1CN(C)Cc1ccc(C(F)(F)F)cc1`, the cytotoxicity call was “inactive”.

Take `CC(C)NC(=O)Nc1cccc2c1O[C@H](CN(C)S(=O)(=O)c1ccc(Cl)cc1)[C@H](C)CN([C@@H](C)CO)C2=O`: the cytotoxicity call was “inactive”.

For `COc1ccccc1NC(=O)N(C)C[C@H]1Oc2ncc(C#CCN(C)C)cc2C(=O)N([C@H](C)CO)C[C@H]1C`, the cytotoxicity call is “inactive”.

On to `COc1ccc(S(=O)(=O)N(C)C[C@H]2Oc3ccc(NS(=O)(=O)c4c(C)noc4C)cc3C(=O)N([C@H](C)CO)C[C@@H]2C)cc1`, for which the cytotoxicity call is “inactive”.

For `C[C@@H]1CN([C@@H](C)CO)C(=O)c2cccc(NS(=O)(=O)c3cccs3)c2O[C@@H]1CN(C)S(C)(=O)=O`, the cytotoxicity call is “inactive”.

As for `O=C(CN1C(=O)c2cccc3cccc(c23)C1=O)N1CCN(CCN2C(=O)[C@@H]3[C@@H](C2=O)[C@@H]2C=C[C@@H]3C2)CC1`, the cytotoxicity call was “inactive”.

On to `Cc1noc(C)c1S(=O)(=O)Nc1ccc2c(c1)C(=O)N([C@@H](C)CO)C[C@H](C)[C@@H](CN(C)C(=O)NC1CCCCC1)O2`, for which the cytotoxicity call is “inactive”.

On to `C[C@@H]1O[C@@H](OC[C@H]2O[C@@H](Oc3c(-c4ccc(O)cc4)oc4cc(O)cc(O)c4c3=O)[C@H](O)[C@@H](O)[C@@H]2O)[C@H](O)[C@H](O)[C@H]1O`, for which the cytotoxicity call was “inactive”.

On to `COc1cc(NC(=O)Cn2cnc3c2c(=O)n(C)c(=O)n3C)cc(OC)c1OC`, for which the cytotoxicity call is “inactive”.

`C[C@@H]1CN([C@@H](C)CO)C(=O)c2cccc(NC(=O)Nc3ccc4c(c3)OCO4)c2O[C@H]1CN(C)Cc1ccc(C(F)(F)F)cc1`: the cytotoxicity call is “active”.

For `C[C@@H]1CN([C@@H](C)CO)C(=O)c2cc(NC(=O)Cc3ccccc3)ccc2O[C@@H](C)CCCCO[C@H]1CN(C)C(=O)C1CCCCC1`, the cytotoxicity call was “inactive”.

Consider `C[C@@H]1CN([C@H](C)CO)C(=O)CCCn2nncc2CO[C@@H]1CN(C)C(=O)Nc1ccccc1C(F)(F)F`, for which the cytotoxicity call is “inactive”.

On to `C[C@H](CO)N1C[C@H](C)[C@@H](CN(C)C(=O)Nc2ccc(C(F)(F)F)cc2)OCCCC[C@H](C)Oc2ccc(NC(=O)Nc3ccccc3)cc2C1=O`, for which the cytotoxicity call is “inactive”.

`O=S1(=O)CC[C@H](N[C@H]2CCS(=O)(=O)C2)C1`: the cytotoxicity call is “inactive”.

As to `C[C@H]1CN([C@@H](C)CO)C(=O)c2cc(NC(=O)CCN3CCOCC3)ccc2O[C@H]1CN(C)C(=O)Nc1ccc2c(c1)OCO2`, the cytotoxicity call was “inactive”.

For `CC(C)(C)OC(=O)CC[C@]12N=C(c3ccc(OCCCO)cc3)O[C@H]1c1ccccc1CN(C(=O)c1ccccc1)C2=O`, the cytotoxicity call is “inactive”.

On to `C[C@@H]1CN([C@@H](C)CO)C(=O)c2c(c3ccccc3n2C)-c2ccccc2CO[C@@H]1CN(C)Cc1ccc(-c2ccccc2)cc1`, for which the cytotoxicity call was “inactive”.

Consider `C[C@@H]1CN([C@@H](C)CO)C(=O)c2cc(NC(=O)Nc3ccc(F)cc3)ccc2O[C@@H]1CN(C)CC1CCCCC1`, for which the cytotoxicity call is “inactive”.

`COc1cccc(S(=O)(=O)N(C)C[C@H]2OCc3cnnn3CCCC(=O)N([C@@H](C)CO)C[C@H]2C)c1`: the cytotoxicity call is “inactive”.

Take `CO[C@H]1CN(C)C(=O)c2cc(NC(=O)CC(F)(F)F)ccc2OC[C@H](C)N(C(=O)C2CCOCC2)C[C@@H]1C`: the cytotoxicity call is “inactive”.

As to `COc1ccc(S(=O)(=O)N(C)C[C@@H]2Oc3cc(-c4ccccc4OC)ccc3S(=O)(=O)N([C@@H](C)CO)C[C@@H]2C)cc1`, the cytotoxicity call was “inactive”.

On to `N=C(N)c1ccc(C(N)=O)cc1`, for which the cytotoxicity call was “inactive”.

Turning to `CC(C)COCC(CN(Cc1ccccc1)c1ccccc1)N1CCCC1.Cl` (configuration not stated), the cytotoxicity call is “active”.

In the case of `COc1ccc(NC(=O)Nc2ccc3c(c2)CC(=O)N([C@@H](C)CO)C[C@H](C)[C@H](CN(C)Cc2ccc(-c4ccccc4)cc2)O3)cc1`, the cytotoxicity call is “active”.

`C[C@H](CO)N1C[C@H](C)[C@H](CN(C)Cc2ccc(C(=O)Nc3ccccc3N)cc2)Oc2ccc(NS(=O)(=O)c3ccc(Cl)cc3)cc2C1=O`: the cytotoxicity call is “inactive”.

On to `S=c1cc(-c2ccccc2)oc(-c2ccccc2)c1`, for which the cytotoxicity call was “active”.

Regarding `Cc1ccc(F)c(S(=O)(=O)N2[C@@H]3CC[C@@H](C3)[C@H]2c2nc3cccc(OCc4ccc(F)cc4)c3[nH]2)c1`, the cytotoxicity call is “active”.

For `C[C@H]1CCCCO[C@H](CN(C)C(=O)C2CCCCC2)[C@@H](C)CN([C@@H](C)CO)C(=O)c2cc(NS(=O)(=O)c3ccc(F)cc3)ccc2O1`, the cytotoxicity call is “inactive”.

For the compound `C[C@@H]1CN([C@H](C)CO)C(=O)Cc2cc(NC(=O)Cc3ccccc3)ccc2O[C@H]1CN(C)Cc1ccc(Cl)c(Cl)c1`, the cytotoxicity call is “inactive”.

On to `C[C@@H]1CN([C@H](C)CO)C(=O)c2cc(NS(=O)(=O)c3cn(C)cn3)ccc2O[C@@H](C)CCCCO[C@H]1CN(C)S(=O)(=O)c1cn(C)cn1`, for which the cytotoxicity call is “inactive”.

In the case of `CN1CCN(C(=O)C[C@H]2CC[C@@H]3[C@H](COC[C@@H](O)CN3C(=O)C3CC3)O2)CC1`, the cytotoxicity call was “inactive”.

With `COCC(=O)Nc1ccc2c(c1)OC[C@@H](C)N(C(=O)Cc1cccnc1)C[C@H](C)[C@@H](OC)CN(C)C2=O`, the cytotoxicity call is “inactive”.

As to `CCCN(C)C[C@@H]1OCCCC[C@@H](C)Oc2ccc(NC(=O)NC3CCCCC3)cc2C(=O)N([C@H](C)CO)C[C@@H]1C`, the cytotoxicity call was “active”.

Consider `O=C(C[C@H]1C[C@@H]2c3cc(NS(=O)(=O)c4ccc(F)cc4)ccc3O[C@@H]2[C@@H](CO)O1)NCc1cccnc1`, for which the cytotoxicity call is “inactive”.

Source of the values: the antibiotic and cytotoxicity screens of Wong et al. (2023).
